For one compound, AC50 results are on record in PubChem BioAssay AID2284195 (EPA ToxCast).

The source made the active and inactive calls. Rule for the calls: active = hit-call score of the fitted dose curve at least 0.9, where 1 is the maximum; inactive = score below 0.9.

Sequence of Retinoic acid receptor alpha (Homo sapiens) (P10276 whole entry, looked up): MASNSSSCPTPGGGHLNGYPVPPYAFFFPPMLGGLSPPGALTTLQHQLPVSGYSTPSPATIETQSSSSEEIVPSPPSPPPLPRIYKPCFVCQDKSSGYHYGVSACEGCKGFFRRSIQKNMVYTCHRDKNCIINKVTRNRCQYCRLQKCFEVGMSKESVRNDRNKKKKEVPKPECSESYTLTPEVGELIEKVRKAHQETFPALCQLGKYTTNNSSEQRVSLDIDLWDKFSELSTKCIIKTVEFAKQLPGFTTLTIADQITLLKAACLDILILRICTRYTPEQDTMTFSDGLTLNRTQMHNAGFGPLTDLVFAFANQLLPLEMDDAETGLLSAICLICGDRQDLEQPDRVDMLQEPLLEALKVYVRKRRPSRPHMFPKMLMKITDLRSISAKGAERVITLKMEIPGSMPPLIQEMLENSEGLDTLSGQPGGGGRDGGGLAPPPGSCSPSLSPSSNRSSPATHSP

For this assay, the target named is Retinoic acid receptor alpha (Homo sapiens) (UniProt P10276). Briefly: ERF_TW_NR_hRARa: Eurofins (ERF) Nuclear Receptor (NR) Radioligand Binding LeadHunter Assay for human Retinoic Acid Receptor alpha (RARa) Agonism. How it is done:
ERF_TW_NR_hRARa is a biochemical, single-readout assay that uses extracted gene-proteins in a cell-free assay. Measurements were taken 2 hour after chemical dosing in a 96-well plate. See RARalpha Human retinoic acid NHR Binding (Agonist Radioligand) Assay, Panlabs.ERF_TW_NR_hRARa is an assay component calculated from the ERF_TW_NR_hRARa assay. It is designed to measure radioligand binding using a type of binding reporter as detected by scintillation counting with radiometry technology.Data from the assay component ERF_TW_NR_hRARa was analyzed at the assay endpoint, ERF_TW_NR_hRARa, in the positive analysis fitting direction relative to DMSO as the negative control and baseline of activity. Using a type of binding reporter, gain-of-signal activity can be used to understand changes in radioligand binding as they relate to gene RARA. To generalize the intended target to other relatable targets, this assay endpoint is annotated to the nuclear receptor intended target family, where the subfamily is retinoic acid receptor.
Human recombinant RARalpha-LBD expressed in insect cells are used in modified Tris-HCl buffer pH 7.4. A 0.025 ug aliquot is incubated with 3 nM [3H]9-cis-Retinoic acid and 1 ug Anti-GST antibody for 2 hours at 4C. Non-specific binding is estimated in the presence of 1 uM 9-cis-retinoic acid. Receptors are counted to determine [3H]9-cis-Retinoic acid specifically bound. […]
In general, AC50 refers to the concentration giving half of the maximal activity seen. Turning to `O=C(/C=C/c1ccc(O)cc1)CC(=O)/C=C/c1ccc(O)cc1`, the AC50 was 2240 nM (active).
